In the supplement of paper PMC8728848:
Shown is part of a subset that was picked to be rich in the strongest signals.

Key:
Assay in all cases: glycan array binding signal (z-score within array); higher = stronger binding
Conditions in all cases: glycan notation: IUPAC condensed, linker removed
[1] = molecular target: Fuc(a1-2)Gal(b1-3)GlcNAc(b1-2)Man(a1-3)[Fuc(a1-2)Gal(b1-3)GlcNAc(b1-2)Man(a1-6)]Man(b1-4)GlcNAc(b1-4)[Fuc(a1-6)]GlcNAc
In short: (§1)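 The binding signal is a Z-score computed within each array and averaged over linkers. Arrays of the same protein sequence at different concentrations or buffers were also averaged together. Data originate from 3228 arrays in the Consortium for Functional Glycomics database, kept only where the protein sequence was available.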

[2] = molecular target: Fuc(a1-2)Gal(b1-3)GlcNAc(b1-3)Gal(b1-4)Glc
In short: as §1

[3] = molecular target: Fuc(a1-2)Gal(b1-4)GlcNAc(b1-2)Man(a1-3)[Fuc(a1-2)Gal(b1-4)GlcNAc(b1-2)Man(a1-6)]Man(b1-4)GlcNAc(b1-4)[Fuc(a1-6)]GlcNAc
In short: as §1

[4] = molecular target: Fuc(a1-2)Gal(b1-4)[Fuc(a1-3)]GlcNAc(b1-3)Gal(b1-4)[Fuc(a1-3)]GlcNAc(b1-3)Gal(b1-4)[Fuc(a1-3)]GlcNAc
In short: as §1

[5] = molecular target: Fuc(a1-2)[Gal(a1-3)]Gal(b1-3)GlcNAc(b1-2)Man(a1-3)[Fuc(a1-2)[Gal(a1-3)]Gal(b1-3)GlcNAc(b1-2)Man(a1-6)]Man(b1-4)GlcNAc(b1-4)[Fuc(a1-6)]GlcNAc
In short: as §1

[6] = molecular target: Fuc(a1-2)[Gal(a1-3)]Gal(b1-4)GlcNAc
In short: as §1

[7] = molecular target: Fuc(a1-2)[Gal(a1-3)]Gal(b1-4)GlcNAc(b1-3)[Fuc(a1-2)[Gal(a1-3)]Gal(b1-4)GlcNAc(b1-6)]GalNAc
In short: as §1

[8] = molecular target: Fuc(a1-2)[Gal(a1-3)]Gal(b1-4)GlcNAc(b1-6)GalNAc
In short: as §1

[9] = molecular target: Fuc(a1-2)[GalNAc(a1-3)]Gal(b1-3)GalNAc(b1-3)Gal(a1-4)Gal(b1-4)Glc
In short: as §1

[10] = molecular target: Fuc(a1-2)[GalNAc(a1-3)]Gal(b1-4)GlcNAc(b1-3)GalNAc
In short: as §1

[11] = molecular target: Fuc(a1-3)[Gal(b1-4)]GlcNAc(b1-3)Gal(b1-4)[Fuc(a1-3)]GlcNAc(b1-3)Gal(b1-4)[Fuc(a1-3)]GlcNAc
In short: as §1

[12] = molecular target: Fuc(a1-3)[Gal3S(b1-4)]GlcNAc6S
In short: as §1

Fuc(b1-3)GlcNAc = molecular target: Fuc(b1-3)GlcNAc
In short: as §1

[13] = molecular target: Gal(a1-3)Gal(b1-3)GlcNAc(b1-2)Man
In short: as §1

[14] = molecular target: Gal(a1-3)Gal(b1-3)GlcNAc(b1-2)Man(a1-3)[Gal(a1-3)Gal(b1-3)GlcNAc(b1-2)Man(a1-6)]Man(b1-4)GlcNAc(b1-4)GlcNAc
In short: as §1

Gal(b1-3)GlcNAc(b1-2)Man = molecular target: Gal(b1-3)GlcNAc(b1-2)Man
In short: as §1

[15] = molecular target: Gal(b1-3)GlcNAc(b1-2)[Gal(b1-3)GlcNAc(b1-6)]Man(a1-6)[Gal(b1-3)GlcNAc(b1-2)Man(a1-3)]Man(b1-4)GlcNAc(b1-4)GlcNAc
In short: as §1

[16] = molecular target: Gal(b1-3)GlcNAc(b1-3)Gal(b1-4)[Fuc(a1-3)]GlcNAc
In short: as §1

[17] = molecular target: Gal(b1-3)GlcNAc(b1-3)GalNAc
In short: as §1

Gal(b1-4)GlcNAc(b1-2)Man = molecular target: Gal(b1-4)GlcNAc(b1-2)Man
In short: as §1

[18] = molecular target: Gal(b1-4)GlcNAc(b1-2)Man(a1-3)[Gal(b1-4)GlcNAc(b1-2)Man(a1-6)][GlcNAc(b1-4)]Man(b1-4)GlcNAc(b1-4)[Fuc(a1-6)]GlcNAc
In short: as §1

[19] = molecular target: Gal(b1-4)GlcNAc(b1-2)[Gal(b1-4)GlcNAc(b1-6)]Man(a1-6)[GlcNAc(b1-4)][Gal(b1-4)GlcNAc(b1-2)Man(a1-3)]Man(b1-4)GlcNAc(b1-4)GlcNAc
In short: as §1

[20] = molecular target: Gal(b1-4)GlcNAc(b1-3)Gal(b1-4)Glc
In short: as §1

[21] = molecular target: Gal(b1-4)GlcNAc(b1-3)Gal(b1-4)GlcNAc(b1-2)[Gal(b1-4)GlcNAc(b1-3)Gal(b1-4)GlcNAc(b1-6)]Man(a1-6)[Gal(b1-4)GlcNAc(b1-3)Gal(b1-4)GlcNAc(b1-2)Man(a1-3)]Man(b1-4)GlcNAc(b1-4)GlcNAc
In short: as §1

[22] = molecular target: Gal(b1-4)GlcNAc(b1-3)Gal(b1-4)GlcNAc(b1-3)Gal(b1-4)GlcNAc(b1-2)Man(a1-3)[Gal(b1-4)GlcNAc(b1-3)Gal(b1-4)GlcNAc(b1-3)Gal(b1-4)GlcNAc(b1-2)Man(a1-6)]Man(b1-4)GlcNAc(b1-4)[Fuc(a1-6)]GlcNAc
In short: as §1

[23] = molecular target: Gal(b1-4)GlcNAc(b1-3)Gal(b1-4)GlcNAc(b1-3)Gal(b1-4)GlcNAc(b1-3)Gal(b1-4)GlcNAc(b1-2)[Gal(b1-4)GlcNAc(b1-3)Gal(b1-4)GlcNAc(b1-3)Gal(b1-4)GlcNAc(b1-3)Gal(b1-4)GlcNAc(b1-6)]Man(a1-6)[Gal(b1-4)GlcNAc(b1-3)Gal(b1-4)GlcNAc(b1-3)Gal(b1-4)GlcNAc(b1-3)Gal(b1-4)GlcNAc(b1-2)Man(a1-3)]Man(b1-4)GlcNAc(b1-4)[Fuc(a1-6)]GlcNAc
In short: as §1

[24] = molecular target: Gal(b1-4)GlcNAc(b1-3)Gal(b1-4)GlcNAc(b1-3)Gal(b1-4)GlcNAc(b1-3)Gal(b1-4)GlcNAc(b1-3)Gal(b1-4)GlcNAc(b1-2)Man(a1-3)[Gal(b1-4)GlcNAc(b1-3)Gal(b1-4)GlcNAc(b1-3)Gal(b1-4)GlcNAc(b1-3)Gal(b1-4)GlcNAc(b1-3)Gal(b1-4)GlcNAc(b1-2)Man(a1-6)]Man(b1-4)GlcNAc(b1-4)[Fuc(a1-6)]GlcNAc
In short: as §1

B1: Aap lectin (Staphylococcus epidermidis) (protein)
chain: VNLNYSSPFMSLLSMPADSSSNNTKNTIDIPPTTVKGRDNYDFYGRVDIESNPTDLNATNLTRYNYGQPPGTTTAGAVQFKNQVSFDKDFDFNIRVANNRQSNTTGADGWGFMFSKKDGDDFLKNGGILREKGTPSAAGFRIDTGYYNNDPLDKIQKQAGQGYRGYGTFVKNDSQGNTSKVGSGTPSTDFLNYADNTTNDLDGKFHGQKLNNVNLKYNASNQTFTATYAGKTWTATLSELGLSPTDSYNFLVTSS
[1]
  glycan array binding signal (z-score): 2.87
[2]
  glycan array binding signal (z-score): -0.68
[3]
  glycan array binding signal (z-score): -0.829
[4]
  glycan array binding signal (z-score): -0.534
[5]
  glycan array binding signal (z-score): 3.02
[6]
  glycan array binding signal (z-score): 3.04
[7]
  glycan array binding signal (z-score): 2.98
[8]
  glycan array binding signal (z-score): -0.267
[9]
  glycan array binding signal (z-score): -0.573
[10]
  glycan array binding signal (z-score): 0.8
[11]
  glycan array binding signal (z-score): 0.476
[12]
  glycan array binding signal (z-score): -0.816
Fuc(b1-3)GlcNAc
  glycan array binding signal (z-score): 0.487
[13]
  glycan array binding signal (z-score): 2.18
[14]
  glycan array binding signal (z-score): 2.88
Gal(b1-3)GlcNAc(b1-2)Man
  glycan array binding signal (z-score): 3.17
[15]
  glycan array binding signal (z-score): -0.728
[16]
  glycan array binding signal (z-score): -0.351
[17]
  glycan array binding signal (z-score): 0.183
Gal(b1-4)GlcNAc(b1-2)Man
  glycan array binding signal (z-score): 3
[18]
  glycan array binding signal (z-score): 0.361
[19]
  glycan array binding signal (z-score): -0.475
[20]
  glycan array binding signal (z-score): 0.463
[21]
  glycan array binding signal (z-score): -0.781
[22]
  glycan array binding signal (z-score): 2.92
[23]
  glycan array binding signal (z-score): 0.345
[24]
  glycan array binding signal (z-score): 0.727
